Inconclusive results are not listed. Activity calls are given as the source filed them. Unless noted, calls follow the shape of the dose curve; as a rule, active = well fitted curve in the direction sought with a large enough effect; inconclusive = small, poorly fitted or top-dose-only effect, or another doubt; inactive = no such curve, though single readings can be large; an effect the other way counts as inactive or inconclusive.
Columns and labels:
[1] = qHTS assay for measurement of the activity of small molecule inhibitors on Zika virus induced Caspase-3 activity in human iPSC derived neural progenitor cells (hNPCs) (AID 1224857); also: nearly all actives have a fitted effect of over 65% in size
In short: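 Caspase-3/7 induction by a 6-hour ZIKV infection was quantified with a luminescent Caspase-Glo 3/7 reagent incubated 30 minutes at room temperature. Compounds were preincubated with hNPCs for 1 hour; inhibition was calculated against uninfected and infected control wells.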

[2] = qHTS assay for measurement of the activity of small molecule inhibitors on Zika virus induced Caspase-3 activity in human astrocytoma cells (AID 1224859)
In short: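 In SNB-19 cells plated at 250 cells/well and grown 16-20 h, compounds were applied 1 h before ZIKV (2 FFU/cell). Six hours later caspase-3/7 luminescence was recorded.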

[3] = qHTS assay to identify small molecule inhibitors of chordoma cells - UCH-1 (AID 1259355); also: nearly all actives have a fitted effect of over 55% in size
In short: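 Screening used approved and investigational drugs in 15-point titration against 800 seeded cells per well. A fixed combination of auranofin with camptothecin, doxorubicin, rubitecan and topotecan followed compound addition, and growth was scored by CellTiter-Glo after 48hr.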

[4] = qHTS assay to identify small molecule inhibitors of chordoma cells - UCH-2 (AID 1259356); also: series mostly up to about 46 µM
[5] = P-glycoprotein substrates identified in KB-8-5-11 adenocarcinoma cell line, qHTS therapeutic library screen (AID 1346987); also: series mostly up to about 44 µM; nearly all actives have a fitted effect of over 65% in size
In short: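 Human cervical adenocarcinoma KB-8-5-11 cells, selected in colchicine to over-express P-gp and assayed without it, were exposed for 72 h to titrated compounds. An ATP-based luminescent viability signal gave AC50.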

[6] = NS1 protein of Zika virus - qHTS assay to identify small molecule inhibitors in human HEK 293 cells (AID 1347053); also: series mostly up to about 46 µM; nearly all actives have a fitted effect of over 55% in size
In short: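 TR-FRET signal from two anti-ZIKV NS1 antibodies quantified NS1 in HEK 293 cells 24 h after MR766 infection at MOI = 0.5; compounds were added 1 h before virus. Uninfected cells and infected cells defined the NS1 normalization range.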

[7] = Natriuretic polypeptide receptor (hNpr1) antagonism - Pilot counterscreen GloSensor control cell line (AID 1347045; calls by dose curve; also: series mostly up to about 38 µM)
In short: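 The SNP-driven cGMP luminescence signal (50 uM, 20 min, room temperature) was measured in GloSensor HEK293 control cells. Compounds were tested as a LOPAC titration series and preincubated for 30-50 min.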

[8] = target: Atrial natriuretic peptide receptor 1 (Homo sapiens) (UniProt P16066); test: Natriuretic polypeptide receptor (hNpr1) antagonism - Pilot screen (AID 1347049; calls by dose curve;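 also: agonist-evoked cGMP luminescence read 20 min after hNppA addition; series mostly up to about 58 µM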)
In short: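 cGMP-sensor HEK293/hNpr1 cells, 1500/well, plated overnight at 37C. 2% GloSensor reagent, 2 h RT. Compound (23 nL pin transfer) 30 min RT, baseline luminescence pre-read. 0.1 nM hNppA, 20 min RT, post-read.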

[9] = target: Atrial natriuretic peptide receptor 2 (Homo sapiens) (UniProt P20594); test: Natriuretic polypeptide receptor (hNpr2) antagonism - Pilot subtype selectivity assay (AID 1347050; calls by dose curve)
In short: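 Luminescence from a genetically encoded cGMP luciferase biosensor in hNpr2-expressing HEK293 cells is read before and 20 min after adding 1 nM hNppC. Test compounds, in interplate 1:5 titrations, are added 30-50 min ahead of the agonist.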

Measured: Potency

Sequence of Atrial natriuretic peptide receptor 2 (Homo sapiens) (P20594 whole entry, looked up): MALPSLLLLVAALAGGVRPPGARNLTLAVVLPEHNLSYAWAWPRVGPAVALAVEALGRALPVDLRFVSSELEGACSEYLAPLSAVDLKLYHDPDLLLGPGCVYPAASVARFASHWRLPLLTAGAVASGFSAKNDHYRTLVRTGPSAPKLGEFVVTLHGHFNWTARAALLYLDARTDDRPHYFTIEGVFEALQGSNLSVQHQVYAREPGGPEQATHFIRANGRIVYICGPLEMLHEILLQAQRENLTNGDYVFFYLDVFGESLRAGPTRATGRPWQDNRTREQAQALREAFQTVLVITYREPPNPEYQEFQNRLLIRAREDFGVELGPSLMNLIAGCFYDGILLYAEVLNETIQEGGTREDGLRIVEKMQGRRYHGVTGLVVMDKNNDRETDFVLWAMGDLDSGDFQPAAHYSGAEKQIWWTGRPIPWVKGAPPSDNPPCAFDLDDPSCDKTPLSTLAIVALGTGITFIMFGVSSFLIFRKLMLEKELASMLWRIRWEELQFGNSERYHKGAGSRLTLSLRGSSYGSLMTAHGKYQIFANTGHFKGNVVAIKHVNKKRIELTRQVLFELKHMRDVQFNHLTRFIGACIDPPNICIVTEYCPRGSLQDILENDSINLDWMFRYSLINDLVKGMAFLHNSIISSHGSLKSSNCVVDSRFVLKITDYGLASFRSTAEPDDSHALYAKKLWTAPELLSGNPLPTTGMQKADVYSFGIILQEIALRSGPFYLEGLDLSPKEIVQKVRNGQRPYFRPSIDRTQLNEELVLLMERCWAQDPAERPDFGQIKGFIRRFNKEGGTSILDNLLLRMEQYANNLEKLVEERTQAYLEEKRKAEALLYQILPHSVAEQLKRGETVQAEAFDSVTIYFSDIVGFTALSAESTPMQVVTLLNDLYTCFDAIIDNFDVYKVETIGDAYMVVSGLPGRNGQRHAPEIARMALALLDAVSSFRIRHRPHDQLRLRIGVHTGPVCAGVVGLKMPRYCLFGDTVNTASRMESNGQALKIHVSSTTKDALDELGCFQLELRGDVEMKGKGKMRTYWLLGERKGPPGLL
Sequence of Atrial natriuretic peptide receptor 1 (Homo sapiens) (P16066 whole entry, looked up): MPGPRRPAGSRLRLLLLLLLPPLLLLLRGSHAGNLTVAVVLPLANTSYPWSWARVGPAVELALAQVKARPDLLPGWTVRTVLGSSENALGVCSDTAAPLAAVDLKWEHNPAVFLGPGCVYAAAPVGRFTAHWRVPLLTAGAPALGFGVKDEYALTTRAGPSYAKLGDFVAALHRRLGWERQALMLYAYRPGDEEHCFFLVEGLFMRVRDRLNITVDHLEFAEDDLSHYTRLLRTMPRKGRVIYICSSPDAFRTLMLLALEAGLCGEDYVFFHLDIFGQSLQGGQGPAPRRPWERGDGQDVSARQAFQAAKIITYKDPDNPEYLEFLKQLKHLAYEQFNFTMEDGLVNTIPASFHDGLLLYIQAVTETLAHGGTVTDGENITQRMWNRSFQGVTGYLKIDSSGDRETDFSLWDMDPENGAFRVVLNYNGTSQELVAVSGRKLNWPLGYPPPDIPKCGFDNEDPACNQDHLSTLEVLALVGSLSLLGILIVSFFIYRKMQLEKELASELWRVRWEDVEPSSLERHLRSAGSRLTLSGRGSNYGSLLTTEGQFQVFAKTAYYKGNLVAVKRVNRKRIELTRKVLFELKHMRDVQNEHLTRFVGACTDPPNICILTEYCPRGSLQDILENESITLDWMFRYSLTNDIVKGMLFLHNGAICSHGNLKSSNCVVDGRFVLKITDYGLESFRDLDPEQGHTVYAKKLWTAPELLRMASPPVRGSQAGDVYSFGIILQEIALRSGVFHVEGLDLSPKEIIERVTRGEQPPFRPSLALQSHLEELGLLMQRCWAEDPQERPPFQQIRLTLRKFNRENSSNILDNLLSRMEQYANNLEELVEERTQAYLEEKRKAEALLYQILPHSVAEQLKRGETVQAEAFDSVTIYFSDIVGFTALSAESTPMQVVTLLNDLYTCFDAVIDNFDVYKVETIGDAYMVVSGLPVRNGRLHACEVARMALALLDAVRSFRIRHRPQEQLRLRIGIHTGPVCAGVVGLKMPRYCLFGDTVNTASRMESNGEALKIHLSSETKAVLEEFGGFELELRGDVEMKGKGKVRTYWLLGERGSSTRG

N[C@@H]1C[C@H]1c1ccccc1
not listed: [7] | [8] | [9]
inactive: all other assays above

c1ccc(C2CC2)c(OCC2=NCCN2)c1
inactive: all assays above

CC[N+]1(C)CCCC(OC(=O)C(O)(c2ccccc2)c2ccccc2)C1 (configuration not stated)
not listed: [7] | [8] | [9]
inactive: all other assays above

NCC(CC(=O)O)c1ccc(Cl)cc1 (configuration not stated)
inactive: all assays above

CCN(CC)CCOC(=O)C(O)(c1ccccc1)c1ccccc1
not listed: [7] | [8] | [9]
inactive: all other assays above

NN=C(N)N
inactive: all assays above

Cc1ncc(CNC(=O)N(CCCl)N=O)c(N)n1
inactive: all assays above

CO[C@]12CC[C@@]3(C[C@@H]1[C@](C)(O)C(C)(C)C)[C@@H]1Cc4ccc(O)c5c4[C@@]3(CCN1CC1CC1)[C@H]2O5
inactive: [1] | [2]

OCCOc1ccccc1
not listed: [7] | [8] | [9]
inactive: all other assays above

CCCN1CCC[C@@H]2Cc3[nH]ncc3C[C@H]21
not listed: [3]
inactive: all other assays above

CN1C[C@H](CNC(=O)OCc2ccccc2)C[C@@H]2c3cccc4c3c(cn4C)C[C@H]21
not listed: [5]
inactive: all other assays above

CCN(CC)CCN1C(=O)CN=C(c2ccccc2F)c2cc(Cl)ccc21
inactive: [1] | [2] | [3] | [4] | [6]

Clc1cccc(N2CCNCC2)c1
not listed: [7] | [8] | [9]
inactive: all other assays above

O=c1[nH]c2ccccc2n1C1CCN(CCCC(c2ccc(F)cc2)c2ccc(F)cc2)CC1
inactive: [1] | [2] | [4] | [9] | [6]

CCC(COC(=O)c1cc(OC)c(OC)c(OC)c1)(c1ccccc1)N(C)C (configuration not stated)
inactive: [1] | [2] | [3] | [4] | [6]

CC(C)=CCOc1c2occc2cc2ccc(=O)oc12
not listed: [3] | [4]
inactive: all other assays above

O=[N+]([O-])c1cc([As](=O)(O)O)ccc1O
not listed: [7] | [8] | [9]
inactive: all other assays above
